Test results published in the supplement of paper PMC4683952.
Structures can show the parent of a compound that is named as a salt. Out of some 1,200 compounds screened, about 50 (4%) showed activity. Only a selection was taken, and actives are over-represented in it overall. Values without a mark were called inactive. Cut-off read from the data, not from the text of the source: all actives reach 1.3 or more but so do some inactives.

Test system: Lgr5 (MarsCy1-Lgr5-EGFP, U2OS)
Assay: cell-surface Lgr5 expression (SCi1 fluorescence, background-subtracted) relative to WT DMSO (fold of DMSO control); higher = more Lgr5 at the plasma membrane, active = hit call of the paper
Conditions: U2OS MarsCy1-Lgr5-EGFP stable; treatment time: overnight; 16 µM; library: Johns Hopkins Clinical Compound Library

| SMILES | cell-surface Lgr5 expression |
| --- | --- |
| O=[N+]([O-])c1ccc(/C=N/O)o1 [Nifuroxime] | 0.992 |
| O.[Al+3].[Al+3].[Cl-].[OH-].[OH-].[OH-].[OH-].[OH-] [Aluminum chlorohydrate] | 0.754 |
| Cc1onc(-c2ccccc2)c1C(=O)N[C@@H]1C(=O)N2[C@@H]1SC(C)(C)[C@@H]2C(=O)O [Oxacillin] | 0.726 |
| C[C@]12C=CC(=O)C=C1CC[C@@H]1[C@@H]2[C@@H](O)C[C@@]2(C)[C@H]1CC[C@]2(O)C(=O)COP(=O)(O)O [Prednisolone sodium phosphate] | 1.25 |
| C[C@]12C=CC(=O)C=C1CC[C@@H]1[C@@H]2[C@@H](O)C[C@@]2(C)[C@H]1CC[C@]2(O)C(=O)COP(=O)(O)O [Prednisolone 21-phosphate, disodium salt] | 1.41 (active) |
| CC1(C)O[C@@H]2C[C@H]3[C@@H]4CCC5=CC(=O)C=C[C@]5(C)[C@H]4[C@@H](O)C[C@]3(C)[C@]2(C(=O)CO)O1 | 1.44 (active) |
| C[C@H]1C[C@@H]2[C@H]([C@@H](O)C[C@@]3(C)[C@H]2CC[C@]3(O)C(=O)CO)[C@@]2(C)C=CC(=O)C=C12 [Methylprednisolone (6-alpha-Methylprednisolone)] | 1.12 |
| CCC(=O)[C@@]1(C)[C@H](C)C[C@H]2[C@@H]3CCC4=CC(=O)C=C[C@]4(C)[C@H]3[C@@H](O)C[C@@]21C [Rimexolone] | 1.39 (active) |
| N[C@H]1C(O)O[C@H](CO)[C@@H](O)[C@@H]1O (some centres not stated) [Glucosamine] | 1.06 |
| c1ccc(Cc2nc3ccccc3[nH]2)cc1 [Bendazol (2-Benzylbenzimidazole)] | 1.05 |
| N=C(N)N1Cc2ccccc2C(O)C1 (configuration not stated) [4-Hydroxydebrisoquin] | 1.07 |
| Cc1cc2nc3c(=O)[nH]c(=O)nc-3n(C[C@H](O)[C@H](O)[C@H](O)COP(=O)(O)OP(=O)(O)OC[C@H]3O[C@@H](n4cnc5c(N)ncnc54)[C@H](O)[C@@H]3O)c2cc1C [Flavin adenine dinucleotide] | 1.01 |
| CCOc1ccc(NC(C)=O)cc1 [Phenacetin (acetophenetidin)] | 1.24 |
| CCOc1ccc(NC(=O)CC(C)O)cc1 (configuration not stated) [Bucetin] | 1.29 |
| CCCCOc1ccc(CC(=O)NO)cc1 [Bufexamac] | 1.82 (active) |
| Cc1c(C)c2c(c(C)c1O)CCC(C)(COc1ccc(CC3SC(=O)NC3=O)cc1)O2 (configuration not stated) [Troglitazone] | 1.09 |
| Oc1cccc(O)c1O [Pyrogallol] | 1.15 |
| CC(=O)OCC(=O)[C@@]1(O)CC[C@H]2[C@@H]3CCC4=CC(=O)C=C[C@]4(C)[C@@]3(Cl)[C@@H](Cl)C[C@@]21C [Dichlorisone acetate] | 1.55 (active) |
| CC1(C)O[C@@H]2C[C@H]3[C@@H]4CCC5=CC(=O)CC[C@]5(C)[C@@]4(F)[C@@H](O)C[C@]3(C)[C@]2(C(=O)CCl)O1 [Halcinonide] | 1.71 (active) |
| CC(=O)OCC(=O)[C@@]1(O)CC[C@H]2[C@@H]3CCC4=CC(=O)CC[C@]4(C)[C@@]3(F)[C@@H](O)C[C@@]21C | 1.35 (active) |
| Nc1ccn([C@@H]2CS[C@H](CO)O2)c(=O)n1 [Lamivudine] | 0.724 |
| COc1cc2c(cc1OC)C(=O)C(CC1CCN(Cc3ccccc3)CC1)C2 (configuration not stated) [Donepezil hydrochloride] | 0.531 |
| C[N+](C)(C)CCO.O=C([O-])CC(O)(CC(=O)O)C(=O)O [Choline dihydrogen citrate] | 0.803 |

| SMILES | cell-surface Lgr5 expression |
| --- | --- |
| CCOC(=O)[C@H](CCc1ccccc1)N[C@@H](C)C(=O)N1Cc2ccccc2C[C@H]1C(=O)O [Quinapril] | 1.13 |
| O=C([O-])[O-].[Li+].[Li+] [Lithium carbonate] | 0.278 |
| N=C(N)NC(=N)NCCc1ccccc1 [Phenformin hydrochloride] | 0.756 |
| O=S(=O)([O-])[O-].[Fe+2] [Ferrous sulfate] | 0.888 |
| CCCOc1ccc(C(=O)OCCN(CC)CC)cc1N [Proparacaine] | 1.22 |
| CCN(CC)CCOc1ccc2c(c1)C(=O)c1cc(OCCN(CC)CC)ccc1-2 [Tilorone dihydrochloride] | 1.62 (active) |
| CCCCOc1cc(C(=O)OCCN(CC)CC)ccc1N [Benoxinate] | 0.987 |
| Cl.Cl.NCCN [Ethylenediamine dihydrochloride] | 1.05 |
| COC(=O)[C@H](Cc1ccccc1)NC(=O)[C@@H](N)CC(=O)O [Aspartame] | 0.834 |
| C[C@H](CCC(=O)O)[C@H]1CC[C@H]2[C@@H]3[C@@H](O)C[C@@H]4C[C@H](O)CC[C@]4(C)[C@H]3CC[C@]12C [Ursodiol (Ursodeoxycholic acid)] | 0.801 |
| S=c1[nH]cnc2nc[nH]c12 [6-Mercaptopurine monohydrate] | 1.67 (active) |
| Nc1nc2[nH]cnc2c(=S)[nH]1 [Thioguanine (2-amino,6-mercaptopurine)] | 0.849 |
| COc1ccc(CN2CCN(C(c3ccc(F)cc3)c3ccc(F)cc3)CC2)c(OC)c1OC [Lomerizine HCl] | 1.15 |
| O=C[O-].[Na+] [Sodium formate] | 0.903 |
| C=N[C@@H](C(=O)N[C@@H]1C(=O)N2[C@@H]1SC(C)(C)[C@@H]2C(=O)O)c1ccccc1 [Metampicillin] | 0.953 |
| N.N.O=S(=O)(O)O [Ammonium sulfate] | 0.987 |
| COc1ccc2cc3[n+](cc2c1OC)CCc1cc2c(cc1-3)OCO2 [Berberine bisulfate] | 1.47 |
| COc1ccc2cc3[n+](cc2c1OC)CCc1cc2c(cc1-3)OCO2 [Berberine] | 1.64 (active) |
| O.O.O.O.O.O.[Cl-].[Cl-].[Sr+2] [Strontium chloride hexahydrate] | 1.29 |
| COc1cccc2c1C(=O)c1c(O)c3c(c(O)c1C2=O)C[C@@](O)(C(=O)CO)C[C@@H]3O[C@H]1C[C@H](N)[C@H](O)[C@H](C)O1 [Doxorubicin] | 0.634 |
| O=C(Nc1ccc(Cl)cc1)Nc1ccc(Cl)c(Cl)c1 [Trilocarban (3,4,4'-Trichlorocarbanilide, 99%)] | 0.931 |
| COc1ccccc1OCC(O)CO (configuration not stated) [Guaifenesin] | 1.27 |
| C=CCOc1ccccc1OCC(O)CNC(C)C (configuration not stated) [Oxprenolol] | 1.42 (active) |

| SMILES | cell-surface Lgr5 expression |
| --- | --- |
| COc1ccccc1OCC(O)CO (configuration not stated) [Guaifenesen (Guaiacol glyceryl ether)] | 1.11 |
| CC(C)NCC(O)COc1cccc2ccccc12 (configuration not stated) [Propranolol] | 1.07 |
| COC(=O)CCc1ccc(OCC(O)CNC(C)C)cc1 (configuration not stated) [Esmolol] | 1.29 |
| Nc1nc(O)c2ncn(CCC(CO)CO)c2n1 [Penciclovir] | 0.791 |
| CC(=O)[O-].CC(=O)[O-].[Mg+2] [Magnesium acetate] | 0.917 |
| CN(C(=O)C(Cl)Cl)c1ccc(OC(=O)c2ccco2)cc1 [Diloxanide furoate] | 1.05 |
| CC1(C)S[C@@H]2[C@H](NC(=O)C3(N)CCCCC3)C(=O)N2[C@H]1C(=O)O [Cyclacillin] | 0.994 |
| CC(=O)N(O)CCCCCNC(=O)CCC(=O)N(O)CCCCCNC(=O)CCC(=O)N(O)CCCCCN [Deferoxamine mesylate] | 0.865 |
| Nc1ccc(C(=O)O)cc1 [4-Aminobenzoic acid, sodium salt,99%] | 0.905 |
| CCCN(CCC)S(=O)(=O)c1ccc(C(=O)O)cc1 [Probenecid] | 1.01 |
| NS(=O)(=O)c1ccc(C(=O)O)cc1 [Carzenide (4-Carboxybenzenesulfonamide, 97%)] | 1.3 (active) |
| Oc1c(I)cc(Cl)c2cccnc12 [Clioquinol] | 1.18 |
| CCCCCCN(C)C [N,N-Dimethylhexylamine] | 1.05 |
| O=NN(CCCl)C(=O)NC1CCCCC1 [Lomustine] | 1.37 |
| CCC(=O)O[C@H]1[C@H](O[C@@H]2[C@@H](C)[C@H](O[C@H]3C[C@@](C)(OC)[C@@H](O)[C@H](C)O3)[C@@H](C)C(=O)O[C@H](CC)[C@@](C)(O)[C@H](O)[C@@H](C)C(=O)[C@H](C)C[C@@]2(C)O)O[C@H](C)C[C@@H]1N(C)C [Erythromycin estolate] | 0.567 |
| CCOc1ccc2nc(S(N)(=O)=O)sc2c1 [Ethoxzolamide (6-Ethoxy-2-benzothiazolesulfonamide)] | 1.15 |
| CCN1CCCC1CNC(=O)c1cc(S(N)(=O)=O)ccc1OC (racemic) [Sulpiride (+/-)-] | 1.07 |
| CCc1cc(Cl)c(OC)c(C(=O)NC[C@@H]2CCCN2CC)c1O [Eticlopride hydrochloride (S)] | 1.52 (active) |
| O=C([O-])C(=O)[O-].O=C([O-])C(=O)[O-].O=C([O-])C(=O)[O-].[Ce+3].[Ce+3] [Cerium oxalate] | 1.08 |
| COC(=O)c1ccc(O)c2nc3c(C=O)c(O)cc(O)c3nc12 [Lomofungin] | 0.884 |
| COc1ccnc(C[S+]([O-])c2nc3cc(OC(F)F)ccc3[nH]2)c1OC (configuration not stated) [Pantoprazole] | 1.01 |
